Measurements from PubChem BioAssay (Tox21).
Inconclusive results are not listed. Activity calls are given as the source filed them. Unless noted, the call rests on the fitted dose curve; in most records, active means well fitted curve in the direction sought with a large enough effect in the repeat runs; inconclusive means weak or mixed curves; inactive means no such curve, though single readings can be large; an effect the other way counts as inactive or inconclusive.

Legend:
[1] = target: Thyrotropin receptor (Homo sapiens) (UniProt P16473); assay: qHTS assay to identify small molecule agonists of the thyroid stimulating hormone receptor (TSHR) signaling pathway (AID 1224843; calls by dose curve; further: nearly all actives have a fitted effect of over 45% in size)
Sequence of Thyrotropin receptor (Homo sapiens) (P16473 whole entry, looked up): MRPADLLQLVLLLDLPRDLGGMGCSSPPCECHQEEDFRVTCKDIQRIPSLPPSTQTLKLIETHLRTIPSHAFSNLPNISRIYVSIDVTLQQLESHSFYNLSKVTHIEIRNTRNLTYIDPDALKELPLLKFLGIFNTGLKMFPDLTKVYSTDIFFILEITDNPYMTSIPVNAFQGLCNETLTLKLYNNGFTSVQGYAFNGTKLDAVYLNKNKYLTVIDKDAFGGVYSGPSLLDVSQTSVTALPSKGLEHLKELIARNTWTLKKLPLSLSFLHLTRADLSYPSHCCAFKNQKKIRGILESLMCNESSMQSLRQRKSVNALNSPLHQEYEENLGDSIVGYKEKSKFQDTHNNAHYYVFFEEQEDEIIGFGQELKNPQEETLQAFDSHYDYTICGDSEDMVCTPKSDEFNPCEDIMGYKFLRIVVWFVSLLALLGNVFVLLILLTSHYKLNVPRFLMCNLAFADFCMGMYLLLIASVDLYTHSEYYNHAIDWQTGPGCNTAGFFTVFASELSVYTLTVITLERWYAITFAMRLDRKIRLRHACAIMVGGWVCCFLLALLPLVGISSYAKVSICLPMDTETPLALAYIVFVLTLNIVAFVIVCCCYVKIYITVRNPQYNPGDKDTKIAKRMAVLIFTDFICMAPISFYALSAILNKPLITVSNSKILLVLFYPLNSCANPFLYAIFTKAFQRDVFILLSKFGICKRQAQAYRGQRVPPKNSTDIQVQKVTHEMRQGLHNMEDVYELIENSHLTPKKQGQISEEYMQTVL
Procedure, shortened: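 Using 15 concentrations per compound in triplicate, cAMP production was monitored in TSHR-HEK293 cells after 30 min compound incubation at RT; HTRF reagents followed, with fluorescence intensity recorded after 1 h.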

[2] = qHTS assay to identify small molecule agonists of the hypoxia (HIF-1) signaling pathway - cell viability counter screen (AID 1224844; calls by dose curve; further: nearly all actives have a fitted effect of over 50% in size)
Procedure, shortened: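 Cytotoxicity was measured in parallel with the HRE-driven beta-lactamase readout: after 17 hrs of compound exposure at 37C, HRE-bla ME-180 cells received CellTiter-Glo and luminescence was recorded 30 min later.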

[3] = qHTS assay to identify small molecule agonists of H2AX (AID 1224845; active means well fitted activation curve with a large enough effect in the signal ratio in the repeat runs, not every such curve was filed as active; the % refers to the signal ratio)
Procedure, shortened: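 Wild-type CHO-K1 cells plated overnight, then exposed 3 hr at 37C to compounds at 15 concentrations (0.76% DMSO). Lysed, then HTRF anti-pH2AX(S139)-cryptate/anti-H2AX-d2 detection after 24 hr at room temperature; emissions 665 and 620 nm.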

[4] = qHTS assay to identify small molecule agonists of H2AX - cell viability counter screen (AID 1224847; calls by dose curve; further: top concentration of the series differs between compounds; nearly all actives have a fitted effect of over 30% in size)
Procedure, shortened: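 Wild-type CHO-K1 cells (10% FBS medium) were plated overnight at 37C, exposed to compounds at 15 concentrations for 3 hr at 37C (0.76% DMSO final), and viability was read as CellTiter-Glo luminescence after 30 min at room temperature.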

[5] = A CellTox Green Cytotoxicity Assay to monitor cytotoxicity in HEK293 cells - 0 hour (AID 1224869); further: nearly all actives have a fitted effect of over 50% in size
Procedure, shortened: (§1)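 Cells (HEK293, 600/well) and dye reagent are dispensed together. After 5 h at 37 C, 23 nL compound is pinned in. Plates stay at 37 C for 40 h with fluorescence read at 0h, 8h, 16h, 24h, 32h and 40h.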

[6] = A CellTox Green Cytotoxicity Assay to monitor cytotoxicity in HEK293 cells - 40 hour (AID 1224871); further: nearly all actives have a fitted effect of over 45% in size
Procedure, shortened: as §1

[7] = A CellTox Green Cytotoxicity Assay to monitor cytotoxicity in HEK293 cells - 24 hour (AID 1224875); further: nearly all actives have a fitted effect of over 45% in size
Procedure, shortened: as §1

[8] = A CellTox Green Cytotoxicity Assay to monitor cytotoxicity in HepG2 cells - 16 hour (AID 1224876); further: nearly all actives have a fitted effect of over 45% in size
Procedure, shortened: (§2)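 Cells and non-lytic dye reagent are dispensed together (600 HepG2 cells/well) and incubated 5 h before DMSO compound transfer. Kinetic fluorescence is then recorded in the same wells during 40 h at 37 C.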

[9] = A CellTox Green Cytotoxicity Assay to monitor cytotoxicity in HepG2 cells - 24 hour (AID 1224878); further: nearly all actives have a fitted effect of over 45% in size
Procedure, shortened: as §2

[10] = A CellTox Green Cytotoxicity Assay to monitor cytotoxicity in HepG2 cells - 40 hour (AID 1224879); further: nearly all actives have a fitted effect of over 40% in size
Procedure, shortened: as §2

[11] = qHTS assay to identify small molecule agonists of the estrogen related receptor (ERR) signaling pathway from Tox21 library (AID 1224849; calls by dose curve; further: nearly all actives have a fitted effect of over 15% in size); conditions: ERR reporter cell line, ONE-Glo luciferase, 18 h; at 92.4 µM (top of the series) unless noted
Procedure, shortened: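 Cells carrying the ERR reporter were plated and allowed to settle for 6 h, exposed to library compounds for 18 h at 37 C, then lysed with ONE-Glo and luminescence measured.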

[12] = qHTS RealTime-Glo MT Cell Viability Assay in HepG2 cells - 24 hour (AID 1224867); further: nearly all actives have a fitted effect of over 50% in size
Procedure, shortened: (§3)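 Luminescence read-out: viable HepG2 cells reduce a prosubstrate to a NanoLuc substrate, giving a signal proportional to live cell number. Reads taken at 0, 8, 16, 24, 32 and 40 h of compound exposure at 37 C.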

[13] = qHTS RealTime-Glo MT Cell Viability Assay in HEK293 cells - 32 hour (AID 1224868); further: top concentration of the series differs between compounds; nearly all actives have a fitted effect of over 50% in size
Procedure, shortened: (§4)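 Nonlytic real-time viability readout: viable cells convert prosubstrate to NanoLuc substrate, giving luminescence proportional to live cell number. HEK293, 600 cells/well, compound added after 5 h, continuous culture at 37 C.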

[14] = qHTS RealTime-Glo MT Cell Viability Assay in HEK293 cells - 16 hour (AID 1224872)
Procedure, shortened: as §4

[15] = qHTS RealTime-Glo MT Cell Viability Assay in HepG2 cells - 8 hour (AID 1224873); further: nearly all actives have a fitted effect of over 55% in size
Procedure, shortened: (§5)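 HepG2 cells mixed with RealTime-Glo MT reagents (NanoLuc plus cell-permeant prosubstrate) were seeded at 600 cells/well, incubated 5 h at 37 C/5% CO2, then pinned with compounds in DMSO; nonlytic luminescence tracked viability during 40 h treatment.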

[16] = qHTS RealTime-Glo MT Cell Viability Assay in HEK293 cells - 40 hour (AID 1224874); conditions: RealTime-Glo luminescence; max response: hits give low values; further: nearly all actives have a fitted effect of over 50% in size
Procedure, shortened: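 Real-time viability in HEK293: signal arises when living cells convert a prosubstrate for NanoLuc in the medium, so luminescence tracks viable cell number. Compound (23 nL, DMSO) added 5 h post-seeding; kinetic reads at 0–40 h, 37 C.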

[17] = qHTS RealTime-Glo MT Cell Viability Assay in HepG2 cells - 32 hour (AID 1224877); further: nearly all actives have a fitted effect of over 55% in size
Procedure, shortened: as §3

[18] = qHTS assay to identify small molecule antagonists of the estrogen related receptor (ERR) signaling pathway from Tox21 library (AID 1224848); further: nearly all actives have a fitted effect of over 50% in size
Procedure, shortened: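 Tox21 10K compounds in DMSO tested for ERR pathway antagonism in NTP's ERR cell line; 18 h, 37 C exposure; ONE-Glo luminescence.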

[19] = qHTS RealTime-Glo MT Cell Viability Assay in HepG2 cells - 40 hour (AID 1224870); further: nearly all actives have a fitted effect of over 50% in size
Procedure, shortened: as §5

[20] = qHTS assay to identify small molecule agonists of the hypoxia (HIF-1) signaling pathway (AID 1224846; active means well fitted activation curve with a large enough effect in the signal ratio in the repeat runs, not every such curve was filed as active; the % refers to the signal ratio)
Procedure, shortened: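 Compounds from the Tox21 10K library, dissolved in DMSO, are tested for induction of a hypoxia response element–controlled beta-lactamase reporter in ME-180 cells. Exposure lasts 17 hrs at 37C after a 5 hr settling period, followed by CCF4-AM FRET substrate.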
On the % scale 0 is the no-effect control and ±100 the full control effect.

Nc1nnc(-c2cccc(Cl)c2Cl)c(N)n1
inactive: Potency [1] | outcome [2] | outcome [3] | Potency [4] | outcome [5] | Potency [6] | outcome [7] | outcome [8] | outcome [9] | Potency [10]

COC(=O)[C@@H]1[C@H]2C[C@H]3c4[nH]c5ccccc5c4CCN3C[C@@H]2CC[C@@H]1O
inactive: Potency [1] | outcome [2] | Potency [4] | outcome [12] | Potency [13] | outcome [5] | Potency [6] | Potency [14] | outcome [15] | max response [16] -22.3% | outcome [7] | outcome [8] | outcome [17] | outcome [9] | Potency [10]
active: activity change, positive = activation [11] 33.5% [at 42.5 µM]

C[C@H](CCC(=O)O)[C@H]1CC[C@H]2[C@@H]3C(=O)C[C@@H]4CC(=O)CC[C@]4(C)[C@H]3CC(=O)[C@]12C
inactive: Potency [1] | outcome [2] | outcome [3] | Potency [4] | Potency [18] | activity change, positive = activation [11] -0.444% [at 42.5 µM] | outcome [12] | Potency [13] | outcome [5] | outcome [19] | Potency [6] | Potency [14] | outcome [15] | max response [16] 4.35% | outcome [7] | outcome [17] | outcome [9]

O=C1c2ccccc2C(=O)C1c1ccccc1
inactive: Potency [1] | outcome [2] | outcome [3] | Potency [4] | outcome [12] | Potency [13] | outcome [5] | outcome [19] | Potency [6] | Potency [14] | outcome [15] | max response [16] 3.3% | outcome [7] | outcome [8] | outcome [9] | Potency [10]

Cc1cc(C(C)(C)C)c(O)c(C)c1CC1=NCCN1
inactive: Potency [1] | outcome [2] | outcome [3] | Potency [4] | outcome [12] | Potency [13] | outcome [5] | outcome [19] | Potency [6] | Potency [14] | outcome [15] | max response [16] 0.324% | outcome [7] | outcome [17] | Potency [10]

CCCCCCN
inactive: Potency [1] | outcome [2] | outcome [3] | Potency [4] | outcome [12] | Potency [13] | outcome [5] | outcome [19] | Potency [6] | Potency [14] | outcome [15] | max response [16] 9.84% | outcome [7] | outcome [8] | outcome [17] | outcome [9] | Potency [10]

CCCC(=O)C(C)=O
inactive: Potency [1] | outcome [2] | outcome [3] | outcome [20] | Potency [18] | activity change, positive = activation [11] 7.37% | outcome [12] | outcome [5] | Potency [6] | outcome [15] | max response [16] -1.51% | outcome [7] | outcome [8] | outcome [9]

CC1=C(C(=O)O)N2C(=O)[C@@H](NC(=O)[C@H](N)c3ccc(O)cc3)[C@H]2SC1
inactive: Potency [1] | outcome [2] | outcome [3] | Potency [4] | outcome [12] | Potency [13] | outcome [5] | outcome [19] | Potency [6] | Potency [14] | outcome [15] | max response [16] 13.3% | outcome [7] | outcome [8] | outcome [17] | outcome [9] | Potency [10]

CC(C(=O)O)c1ccc2c(c1)CC(=O)c1ccccc1S2 (centres undefined)
inactive: Potency [1] | outcome [2] | outcome [20] | Potency [4] | Potency [18] | activity change, positive = activation [11] 4.13% [at 42.5 µM] | outcome [12] | Potency [13] | outcome [5] | outcome [19] | Potency [6] | Potency [14] | outcome [15] | max response [16] -2.02% | outcome [7] | outcome [8] | outcome [17] | outcome [9] | Potency [10]

O=C(O)c1cc(Br)c(O)c(Br)c1
inactive: Potency [1] | outcome [2] | outcome [20] | Potency [4] | Potency [18] | activity change, positive = activation [11] 4.86% | outcome [12] | Potency [13] | outcome [5] | outcome [19] | Potency [6] | Potency [14] | outcome [15] | max response [16] -4.67% | outcome [7] | outcome [8] | outcome [17] | outcome [9] | Potency [10]

CCCCCCCCSCC
inactive: Potency [1] | outcome [2] | outcome [3] | outcome [20] | Potency [18] | activity change, positive = activation [11] 4.95% | outcome [12] | Potency [13] | outcome [5] | outcome [19] | Potency [6] | Potency [14] | outcome [15] | max response [16] 7.92% | outcome [8] | outcome [17] | outcome [9] | Potency [10]

CO[C@@H]1[C@@H](OC(N)=O)[C@@H](O)[C@H](Oc2ccc3c(O)c(NC(=O)c4ccc(O)c(CC=C(C)C)c4)c(=O)oc3c2C)OC1(C)C
inactive: Potency [1] | outcome [2] | outcome [3] | Potency [4] | activity change, positive = activation [11] -2.51% [at 42.5 µM] | outcome [12] | Potency [13] | outcome [5] | outcome [19] | Potency [6] | Potency [14] | outcome [15] | max response [16] 7.28% | outcome [7] | outcome [8] | outcome [17] | outcome [9] | Potency [10]

CC(=O)Nc1cccc(C)c1
inactive: Potency [1] | outcome [2] | outcome [3] | outcome [20] | Potency [4] | outcome [12] | outcome [5] | Potency [6] | outcome [15] | outcome [7] | outcome [8] | outcome [17] | outcome [9] | Potency [10]

CN(C)C(=O)CNC(=O)Cc1ccccc1
inactive: Potency [1] | outcome [3] | outcome [20] | Potency [4] | outcome [12] | outcome [5] | outcome [19] | Potency [6] | Potency [14] | outcome [15] | max response [16] 4.97% | outcome [7] | outcome [17]

C=Cc1ccccn1
inactive: Potency [1] | outcome [3] | outcome [20] | Potency [4] | outcome [12] | Potency [13] | outcome [5] | outcome [19] | Potency [6] | Potency [14] | outcome [15] | max response [16] -0.127% | outcome [7] | outcome [8] | outcome [17] | outcome [9]
